Experimental data as given in PubChem BioAssay AID430 (Sanford-Burnham Center for Chemical Genomics, 2006).
“And” between values parts separate entries of the source, which are not always exact repeats. Equal entries are not always repeated. Among all 63,000 compounds or so, about 1,100 (1.7%) were called active. Rule as the data show it: active = cytotoxicity above about 50%; inactive = the rest. For the sample, actives were picked, then their nearest neighbours and some compounds at random. Entries with a potency or affinity are not part of this list. Where a structure was tested more than once in an assay, its records may differ in their call.

Assay: cytotoxicity in HPDE-C7 cells, cell-based, fluorescence, HTS (AID 430);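 also: cells exposed to compound for 48 hours before viability readout; 0% = vehicle and 100% = reference cytotoxic drug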
Settings: HPDE-C7 pancreatic duct cells viability, at 10 µM, stronger effect = higher value

Row | Structure (SMILES) | cytotoxicity
1 | COc1cccc(S(=O)(=O)Nc2cccnc2)c1 | -10.8% (inactive)
2 | Cc1ccc(-c2nnn(CCC(=O)N3CCCCC3C)n2)cc1 (stereo not given) | -5.2% (inactive)
3 | Cc1nc(NC(=O)c2cc3c(s2)CCCCC3)sc1C(=O)N(C)C | -7% (inactive)
4 | CC(C)(C)NC(=O)CSc1nnc(C2CC2)n1Cc1ccccc1 | -7.8% (inactive)
5 | CCCCn1c(NC(=O)c2ccccc2Cl)c(C#N)c2nc3ccccc3nc21 | 61.7% (active)
6 | O=C(NCC(F)(F)F)Nc1nnc(C(F)(F)F)s1 | 12.3% (inactive)
7 | O=C(c1cnn2c(C(F)(F)F)cc(-c3ccco3)nc12)N1CCCc2ccccc21 | 4.7% (inactive)
8 | N=c1n(CCOc2ccccc2)c2ccccc2n1CCN1CCOCC1 | -22.8% (inactive)
9 | COc1ccc(NC(=O)c2ccc(CN3CCN(c4ccccc4)CC3)cc2)cc1OC | -17.4% (inactive)
10 | CCc1nc2c(n1O)CCc1nonc1-2 | 3.5% (inactive)
11 | O=c1c2ccccc2nc(SCc2nnc(-c3ccccc3Br)o2)n1Cc1ccco1 | 14.1% (inactive)
12 | CCCCn1nc(NC(=O)c2cccs2)c2cc3cc(OC)ccc3nc21 | 28.9% (inactive)
13 | CCOc1ccc(-c2n[nH]c(C)c2Oc2ccccc2OC)c(O)c1 | -2.5% (inactive)
14 | Cc1cc(C)nc(Nc2n[nH]c(-c3ccccc3Br)n2)n1 | -1.8% (inactive)
15 | COc1ccccc1N1CCN(c2ccc(-c3ccccc3)nn2)CC1 | 61.1% (active)
16 | COc1cccc(-c2nc(N3CCCCC3C)c3ccccc3n2)c1O (stereo not given) | 53% (active)
17 | Nc1c(S(=O)(=O)c2cccc(Cl)c2)c2nc3ccccc3nc2n1/N=C/c1ccc(O)c(O)c1 | 117% (active)
18 | CN(C)C(=O)N1CCC(C(=O)NCc2ccccc2)CC1 | -9.6% (inactive)
19 | Cc1nc(Nc2ccncc2)c2oc3ccccc3c2n1 | -28.9% (inactive)
20 | CC(=O)Oc1cccc2c1C(=O)c1c(OC(C)=O)cc(C(=O)O)cc1C2=O | 25.5% (inactive)
21 | O=C(Nc1nnc(-c2ccccc2)o1)Nc1ccccc1Cl | 22.1% (inactive)
22 | COCCn1c(SCC(=O)OCc2ccccc2)nc2c1c(=O)[nH]c(=O)n2C | -3.3% (inactive)

Row | Structure (SMILES) | cytotoxicity
23 | CCOC(=O)N1CCN(c2c(-c3ccccc3)c3cc(Cl)ccc3[nH]c2=O)CC1 | 7.4% (inactive)
24 | CCCn1c(CNc2ccccc2O)nc2ccccc21 | 14.5% (inactive)
25 | Cc1noc(C)c1COC(=O)CCN1c2ccccc2Sc2ccccc21 | -8% (inactive)
26 | COc1ccc(-c2nnc(Nc3nc4c(OC)cccc4s3)o2)cc1 | 85.9% (active)
27 | Nc1c(S(=O)(=O)c2cccc(Cl)c2)c2nc3ccccc3nc2n1CCN1CCOCC1 | -2% (inactive)
28 | Cc1nc2sc(C(c3ccccc3)N3CCN(CCO)CC3)c(O)n2n1 (stereo not given) | -1.3% (inactive)
29 | COc1ccc(C(=O)c2sc(NC(C)C)nc2N)cc1OC | -6.1% (inactive)
30 | CCN1CCN(CCCNC(=O)c2cc3sccc3n2CC)CC1 | 3.8% (inactive)
31 | CCOc1ccc(-c2nc(N)nc(C)c2-c2ccc(OC)c(OC)c2)c(O)c1 | 3.7% (inactive)
32 | O=C(O)c1cccc(Nc2nc(N3CCOCC3)nc(N3CCOCC3)n2)c1 | -10% (inactive)
33 | Cc1cc(C(=O)Nc2c(F)cc(F)cc2Br)no1 | 0.9% (inactive)
34 | c1ccc(C2=Nn3c(nnc3-c3cc(-c4ccccc4)n[nH]3)SC2)cc1 | 5.2% (inactive)
35 | Nc1nc(Cl)nc2c1ncn2[C@H]1C[C@H](O)[C@@H](CO)O1 | 7.4% (inactive) and 95.9% (active)
36 | CCCOC(=O)C1C2C=CC3(CN(c4ccc(Cl)c(F)c4)C(=O)C13)O2 (stereo not given) | -15.1% (inactive)
37 | Cc1ccc(-c2noc(CCC(=O)NCCCN3CCN(c4ccc(F)cc4)CC3)n2)cc1 | -1.5% (inactive)
38 | CCCS(=O)(=O)N1CCC(C(=O)NCc2ccccc2Cl)CC1 | -9.6% (inactive)
39 | Cc1csc(NC(=O)C(Cc2ccccc2)n2cccc2)n1 (stereo not given) | 14.2% (inactive)
40 | COc1ccc2c(c1)Sc1ccccc1N2CCN(C)C | 12.2% (inactive)
41 | COc1cccc(CNC(=O)c2cc3oc4ccccc4c3n2C)c1OC | 53.5% (active)
42 | C=CCOc1nc2c(c(=O)n(C)c(=O)n2C)n1Cc1ccc(Cl)cc1Cl | -22.3% (inactive)
43 | CCC(=O)Nc1c2c(nn1-c1ccc(C)cc1C)CSC2 | -2.4% (inactive)
44 | Cc1nn(-c2ccccc2)c(C)c1C(=O)OC/C(O)=C(\C#N)c1nc2ccccc2[nH]1 | 7.4% (inactive)

Row | Structure (SMILES) | cytotoxicity
45 | CCC(=O)NC1=C(C#N)C2(CCCC2)Cc2ccccc21 | 10.4% (inactive)
46 | Fc1ccc(-c2cc3nc(-c4ccccc4)cc(N4CCN(CCN5CCOCC5)CC4)n3n2)cc1 | 53% (active)
47 | CC1CC(C)CN(S(=O)(=O)c2ccc(C(=O)Nc3nnc(-c4cccs4)o3)cc2)C1 (stereo not given) | 69.8% (active)
48 | CCCn1c(=O)c(C(=O)Nc2nnc(C)s2)c(O)c2ccccc21 | 75.2% (active)
49 | O=c1cc(CO)oc(C(Nc2ccccn2)c2ccccc2F)c1O (stereo not given) | -3.3% (inactive)
50 | O=C(CCS(=O)(=O)c1cccc2nsnc12)N1CCN(C(=O)c2ccco2)CC1 | -15.9% (inactive)
51 | O=C1C(=C2CCCCC2)SC(=S)N1Cc1ccco1 | 60.9% (active)
52 | CCOC(=O)Nc1ccc2c(c1)N(C(=O)CN1CCN(C)CC1)c1ccccc1S2 | 5.2% (inactive)
53 | CCOC1(NC(=O)c2ccccc2)C(C)=CC(=O)C=C1C | -9.8% (inactive)
54 | N#CC1=C(N)Oc2cc(O)ccc2C1c1ccncc1 (stereo not given) | 3% (inactive)
55 | Cc1cc(Cl)ccc1OCC(=O)N1CC(C)CC(C)C1 (stereo not given) | -10.4% (inactive)
56 | O=C(CCCSc1nc(-c2ccco2)cc(C(F)(F)F)n1)NCc1cccs1 | -4.3% (inactive)
57 | Cc1nc(SCc2ccccc2)c(C(F)(F)F)c(=O)[nH]1 | 2.3% (inactive)
58 | O=C(C1COc2ccccc2O1)N1CCN(c2ccc(F)cc2)CC1 (stereo not given) | -9% (inactive)
59 | COc1ccc(S(=O)(=O)n2nc(OC(=O)c3c(-c4ccccc4Cl)noc3C)cc2N)cc1 | 63.1% (active)
60 | Cc1ccc(S(=O)(=O)NCC(=O)N2CCCCC2)cc1 | -15.4% (inactive)
61 | C=CCNC(=O)CCCCC(=O)NCC=C | -16.1% (inactive)
62 | O=C1N2CN(C(c3ccccc3)c3ccccc3)CN=C2SC1(CO)CO | -13.8% (inactive)
63 | COc1ccc(C)cc1NC(=O)C1CCCN(S(=O)(=O)c2cnc[nH]2)C1 (stereo not given) | 11.5% (inactive)
64 | O=C(O)C(CC(=O)N1CCOCC1)NCc1ccccc1 (stereo not given) | 5.6% (inactive)
65 | CCOCCCNC(=O)N[C@@H](Cc1ccccc1)C(=O)OC | 0.6% (inactive)
